From the supplement of paper PMC9262897, “Low-cost anti-mycobacterial drug discovery using engineered E. coli” (Nature Communications, 2022)
Where a name gives a salt, the structure may show the parent alone. ± gives the standard deviation of the averaged measurements.

Tested on: E. coli TESEC Mtb Alr
Assay: growth (OD600 after 10 h); higher = more growth (less inhibition)
Conditions: compound 0.1 mM
Description: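 TESEC Mtb Alr E. coli, or the Alr+ wild-type control, in 384-well plates with Prestwick library compounds at 0.1 mM and 1% DMSO, across arabinose induction levels of 1E3 to 1E7 nM. Growth is read as OD600 after 10 h at 37 °C in triplicate biological replicates.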

[1] = arabinose 1000 nM, raw OD600 reference: median of DMSO wells 0.294, cell-free background 0.041
[2] = arabinose 10000 nM, raw OD600 reference: median of DMSO wells 0.264, cell-free background 0.041
[3] = arabinose 100000 nM, raw OD600 reference: median of DMSO wells 0.201, cell-free background 0.041
[4] = arabinose 1000000 nM, raw OD600 reference: median of DMSO wells 0.193, cell-free background 0.041
[5] = arabinose 10000000 nM, raw OD600 reference: median of DMSO wells 0.146, cell-free background 0.041

SMILES | growth [1] | growth [2] | growth [3] | growth [4] | growth [5]
Cc1ncc(C[n+]2csc(CCO)c2C)c(N)n1 [Thiamine hydrochloride] | 0.295 ± 0.0076 | 0.251 ± 0.0027 | 0.174 ± 0.014 | 0.185 ± 0.0064 | 0.129 ± 0.0017
CC(C)(Oc1ccc(CCNC(=O)c2ccc(Cl)cc2)cc1)C(=O)O [Bezafibrate] | 0.296 ± 0.0036 | 0.237 ± 0.0024 | 0.208 ± 0.028 | 0.163 ± 0.0041 | 0.138 ± 0.0072
CC1(C)O[C@@H]2C[C@H]3[C@@H]4C[C@H](F)C5=CC(=O)CC[C@]5(C)[C@H]4[C@@H](O)C[C@]3(C)[C@]2(C(=O)CO)O1 [Flurandrenolide] | 0.289 ± 0.015 | 0.2518 ± 0.0025 | 0.174 ± 0.022 | 0.161 ± 0.01 | 0.131 ± 0.0031
NS(=O)(=O)c1cc(C(=O)O)c(NCc2ccco2)cc1Cl [Furosemide] | 0.303 ± 0.0075 | 0.2547 ± 0.00051 | 0.242 ± 0.024 | 0.18 ± 0.0021 | 0.148 ± 0.0056
Clc1ccc2c(c1)C(N1CCNCC1)=Nc1ccccc1O2 [Amoxapine] | 0.171 ± 0.0069 | 0.16 ± 0.0024 | 0.162 ± 0.0019 | 0.0713 ± 0.0015 | 0.105 ± 0.0015
CC[C@H](C)C(=O)O[C@H]1C[C@H](O)C=C2C=C[C@H](C)[C@H](CC[C@@H](O)C[C@@H](O)CC(=O)O)[C@H]21 [Pravastatin] | 0.309 ± 0.0081 | 0.297 ± 0.013 | 0.222 ± 0.024 | 0.185 ± 0.019 | 0.152 ± 0.0073
CC(=O)OCC(=O)[C@@]12OC3(CCCC3)O[C@@H]1C[C@H]1[C@@H]3CCC4=CC(=O)C=C[C@]4(C)[C@@]3(F)[C@@H](O)C[C@@]12C [Amcinonide] | 0.287 ± 0.066 | 0.272 ± 0.011 | 0.241 ± 0.059 | 0.242 ± 0.07 | 0.172 ± 0.011
Clc1ccc(COC(Cn2ccnc2)c2ccc(Cl)cc2Cl)cc1 (stereo not given) [Econazole nitrate] | 0.048 ± 0.0022 | 0.05773 ± 5.8e-05 | 0.0544 ± 0.0013 | 0.0574 ± 0.0015 | 0.0483 ± 0.0014
